Bioassay records deposited in PubChem by National Center for Advancing Translational Sciences (NCATS).
DT40 TDP1 no CPT: qHTS for Inhibitors of human tyrosyl-DNA phosphodiesterase 1 (TDP1): qHTS in cells in absence of CPT | DT40 Tdp1-/- hTDP1 cells, no CPT, ATP luminescence, 48 h | Potency, µM (top dose mostly 46.2 µM), actives largely listed as inhibitors | 420,000 compounds, 15% hits | AID 686978, 2013; also: nearly all actives have a fitted effect of over 55% in size
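Readout: luminescence from CellTiter-Glo after 30 min in the dark at RT. Cells: DT40 Tdp1-/- with stable hTDP1, 400/well. Exposure: compounds alone, ≥48 hr, 37 °C.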
IL1B secr inh: inflammasome signaling inhibition, IL-1 beta readout; THP-1 LPS/ATP IL-1B secretion, AlphaLISA, 16 h; active compounds read low; activity change, % at 57.5 µM; 360,000 compounds, 4.7% hits; AID 743279; in the data active = activity change below about -50%; inconclusive = mostly about -30% to -49%
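Secreted IL-1B measured by AlphaLISA bead assay after 16 h compound exposure of THP-1 cells; compounds (final up to 57.5 uM) added 1 h before LPS (250 ng/mL) and ATP (1.25 mM) stimulation; lower signal means less secretion.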
DT40 TDP1 CPT: growth inhibition of DT40 Tdp1-/-;hTDP1 cells with camptothecin (screen for TDP1 inhibitors); chicken DT40 Tdp1-/-;hTDP1 cells + 20 nM CPT, ATP luminescence, 48 h; Potency, µM (doses to about 46.2 µM), most hits filed as inhibitors; 420,000 compounds, 12% hits; AID 686979; also: nearly all actives have a fitted effect of over 55% in size
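Cell growth measured by CellTiter-Glo luminescence after a minimum 48 h, 37 C compound exposure with 20 nM CPT in Tdp1-knockout DT40 cells stably expressing hTDP1, seeded 400/well; qHTS titration format.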
HT1080 IDH1KD tx: HT-1080 IDH1 knockdown cell toxicity (counter line) | 360,000 compounds, 2% hits | HT-1080 IDH1 knockdown viability, ATP luminescence, 48 h | Potency, µM (series often up to 46.1 µM), usual class: cytotoxic | AID 686971
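CellTiter-Glo luminescence after 48 h compound exposure at 37 degrees C of IDH1-knockdown HT-1080 cells in 5% FBS RPMI. %Activity scaled between DMSO wells and cell-free media wells, with curves fitted and assigned curve classes.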
ELG1 DNA repair: ELG1-dependent DNA repair inhibition; Potency, µM (highest dose often 46.1 µM), hits mostly inhibitors; 330,000 compounds, 2.3% hits; HEK293T ELG1-luciferase reporter, luminescence, 16 h; DNA damage induced by 5-fluorouridine; also: nearly all actives have a fitted effect of over 55% in size
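Luminescence from the luciferase reporter, measured 30 min after ONE-Glo reagent at room temperature, was the read-out. Beforehand, 2,000 cells per well were exposed for 16 hr at 37 °C to 5-fluorouridine together with compound or vehicle.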
HT1080NT lethal: kills 2HG-producing HT-1080-NT fibrosarcoma cells; 360,000 compounds, 1.6% hits; AID 686970; Potency, µM (doses to about 46.1 µM), actives largely listed as cytotoxic; HT-1080-NT fibrosarcoma viability, CellTiter-Glo ATP luminescence, 48 h;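 also: NT is the 2HG producing partner of a matched IDH1 knockdown line; nearly all actives have a fitted effect of over 55% in size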
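HT-1080-NT; 750 cells/well; 5% FBS RPMI; 48 h compound, 37 degrees C; CellTiter-Glo luminescence; curve fitting and curve-class assignment.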
Each line names hits and unclear results; the compound was inactive in the other large screens. Most compounds without a hit are left out; they make up all but 19% or so of the library. Unless noted, calls follow the shape of the dose curve; as a rule, active = well fitted curve in the direction sought with a large enough effect; inconclusive = small, poorly fitted or top-dose-only effect, or another doubt; inactive = no such curve, though single readings can be large; an effect the other way counts as inactive or inconclusive.

Cc1ccc(Cl)cc1-c1cc(C(=O)NCc2cccc(Cl)c2)[nH]n1	DT40 TDP1 no CPT inconclusive, IL1B secr inh -51, DT40 TDP1 CPT 18µM, HT1080 IDH1KD tx inconclusive, HT1080NT lethal inconclusive (no result: ELG1 DNA repair)
Cc1ccc(CN(Cc2ccco2)C(=O)c2ccc(OCC(C)C)cc2)cc1	DT40 TDP1 no CPT 16µM, DT40 TDP1 CPT inconclusive (no result: IL1B secr inh, HT1080 IDH1KD tx, ELG1 DNA repair, HT1080NT lethal)
Cc1cccc(C(C)C)c1NC(=O)Cn1c(=O)oc2cc(S(=O)(=O)N3CCCC3)ccc21	DT40 TDP1 no CPT 14.6µM, DT40 TDP1 CPT 18.4µM (no result: IL1B secr inh, HT1080 IDH1KD tx, ELG1 DNA repair, HT1080NT lethal)
O=C(NCCc1ccc([N+](=O)[O-])cc1)c1ccccc1	ELG1 DNA repair inconclusive
COC(=O)c1cc(CNC(=O)c2ccc(N3CCCC3)c([N+](=O)[O-])c2)ccc1OC	ELG1 DNA repair inconclusive
Cc1ccc(S(=O)(=O)N2C[C@H]3C(=O)C[C@@H](c4ccccc4)N(S(C)(=O)=O)[C@H]3C[C@H]2c2ccccc2)cc1	DT40 TDP1 no CPT inconclusive, IL1B secr inh -92, DT40 TDP1 CPT inconclusive, HT1080 IDH1KD tx inconclusive (no result: ELG1 DNA repair)
Cc1ccc2nc3n(c(=O)c2c1)-c1cc2ccccc2cc1C(=O)NC3CC(C)C (centres undefined)	DT40 TDP1 no CPT 16µM, DT40 TDP1 CPT 16µM (no result: ELG1 DNA repair)
Cc1ccc(C)c(NS(=O)(=O)c2cc3c(cc2C)n(C)c(=O)c(=O)n3C)c1	DT40 TDP1 no CPT inconclusive (no result: IL1B secr inh, HT1080 IDH1KD tx, ELG1 DNA repair, HT1080NT lethal)
CCc1nnc(NC(=O)CSc2nc(-c3ccccc3)cc(-c3ccc(F)cc3)c2C#N)s1	DT40 TDP1 no CPT inconclusive, DT40 TDP1 CPT 9.2µM
CCC1Oc2ccc(C)cc2N(CC(=O)NCC2CCCO2)C1=O (centres undefined)	HT1080NT lethal inconclusive
COc1ccccc1NC(=O)c1c(NC(=O)c2ccccc2Cl)sc2c1CCC2	none (no result: IL1B secr inh, HT1080 IDH1KD tx, ELG1 DNA repair, HT1080NT lethal)
S=C(Nc1ccccn1)c1ccccn1	DT40 TDP1 no CPT 0.92µM, DT40 TDP1 CPT 0.92µM, HT1080 IDH1KD tx inconclusive, ELG1 DNA repair inconclusive, HT1080NT lethal inconclusive
O=C(COc1ccc2c(-c3ccccc3)cc(=O)oc2c1)Nc1ccc(CCO)cc1	DT40 TDP1 no CPT 7.31µM, DT40 TDP1 CPT 8.2µM, HT1080 IDH1KD tx inconclusive, ELG1 DNA repair inconclusive
Cc1ccccc1Nc1sc(C(=O)Nc2cccc(Cl)c2)c(N)c1C(N)=O	IL1B secr inh inconclusive
CC(c1ccccc1)C1CC(=O)N(Cc2ccco2)C1=O (centres undefined)	DT40 TDP1 no CPT 21µM, DT40 TDP1 CPT inconclusive
Cc1cc(C)n(-c2nc3ccccc3c(=O)n2OCC#N)n1	DT40 TDP1 no CPT 0.651µM, IL1B secr inh -95.8, DT40 TDP1 CPT 0.651µM, HT1080 IDH1KD tx inconclusive, ELG1 DNA repair inconclusive
COc1ccccc1Nc1nc(-c2sc(NC(=O)CC(C)C)nc2C)cs1	DT40 TDP1 no CPT inconclusive, DT40 TDP1 CPT inconclusive, ELG1 DNA repair inconclusive, HT1080NT lethal inconclusive
CCN(CC)C(=O)CSc1nc(O)c(Cc2ccccc2)c(=O)n1-c1ccccc1C	DT40 TDP1 no CPT inconclusive
Cc1ccc(-n2nc(C(=O)Nc3ccc(Br)cc3C)c(=O)n(C)c2=O)cc1	none (no result: IL1B secr inh, HT1080 IDH1KD tx, ELG1 DNA repair, HT1080NT lethal)
CN(C)c1cccc(NC(=O)c2cccc3c(-c4ccc(F)c(F)c4)coc23)c1	DT40 TDP1 no CPT 21µM, DT40 TDP1 CPT inconclusive (no result: ELG1 DNA repair)
O=C(Nc1ccccc1)C(=O)Nc1ccc2c(c1)N(C(=O)C1CC1)CCC2	DT40 TDP1 no CPT 23µM, DT40 TDP1 CPT 21µM, HT1080 IDH1KD tx inconclusive, ELG1 DNA repair inconclusive, HT1080NT lethal inconclusive
c1ccc(CNc2cncnc2)cc1	none
CCc1ccc(S(=O)(=O)/N=C2\C=C(NS(=O)(=O)c3ccccc3)C(=O)c3ccccc32)cc1	DT40 TDP1 CPT inconclusive
COc1cc(-c2coc3c(C(=O)NCc4ccc(OC)c(OC)c4)cccc23)ccc1O	DT40 TDP1 no CPT 4.6µM, DT40 TDP1 CPT 5.8µM, HT1080 IDH1KD tx 3.3µM, HT1080NT lethal inconclusive (no result: ELG1 DNA repair)
COc1ccc(OC)c(N(CC(=O)NCc2ccccc2)S(=O)(=O)c2ccc(OC)c(OC)c2)c1	DT40 TDP1 no CPT inconclusive, DT40 TDP1 CPT 21µM
